The text below walks through data of PubChem BioAssay (EPA / NIEHS).

SMILES strings stand for the structures. Results filed as inconclusive are left out. Calls of active or inactive are those of the source. Rule for the calls: active = hit-call score of the fitted dose curve at least 0.9, where 1 is the maximum; inconclusive = response in the unintended direction; inactive = score below 0.9.

Broad substrate specificity ATP-binding cassette transporter ABCG2 (Homo sapiens), sequence (Q9UNQ0 whole entry, looked up): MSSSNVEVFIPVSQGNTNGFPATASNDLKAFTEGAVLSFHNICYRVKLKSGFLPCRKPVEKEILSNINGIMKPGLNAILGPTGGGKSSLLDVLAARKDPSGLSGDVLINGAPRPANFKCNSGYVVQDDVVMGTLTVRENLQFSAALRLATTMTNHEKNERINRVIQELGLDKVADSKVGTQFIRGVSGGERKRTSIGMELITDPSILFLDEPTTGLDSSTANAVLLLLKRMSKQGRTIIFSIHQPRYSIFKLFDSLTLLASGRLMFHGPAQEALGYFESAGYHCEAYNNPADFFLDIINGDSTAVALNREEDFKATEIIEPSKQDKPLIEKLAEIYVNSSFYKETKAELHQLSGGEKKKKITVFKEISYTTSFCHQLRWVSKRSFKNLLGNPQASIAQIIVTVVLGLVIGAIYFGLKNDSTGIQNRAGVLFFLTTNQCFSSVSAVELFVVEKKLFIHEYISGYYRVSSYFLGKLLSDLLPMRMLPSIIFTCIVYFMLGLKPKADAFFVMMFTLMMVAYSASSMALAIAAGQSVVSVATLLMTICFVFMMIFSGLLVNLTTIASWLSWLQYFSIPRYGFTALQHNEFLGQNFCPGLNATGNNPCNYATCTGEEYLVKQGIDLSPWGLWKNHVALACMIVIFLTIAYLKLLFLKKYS

Read-out in this experiment: Broad substrate specificity ATP-binding cassette transporter ABCG2 (Homo sapiens) (UniProt Q9UNQ0)
As to the kind of experiment: CLD_ABCG2_24hr: CellzDirect (CLD) Gene Expression Assay for ABC Transporter (ABCG2) at 24 hours (AID 2283685). As for the experimental part:
CLD_24hr is a cell-based, multiplexed-readout assay that uses hepatocyte, a human liver primary cell, with measurements taken at 24 hours after chemical dosing in a 96-well plate.CLD_ABCG2_24hr is one of 16 assay component(s) measured or calculated from the CLD_24hr assay. It is designed to make measurements of mRNA induction, a form of inducible reporter, as detected with chemiluminescence signals by Quantitative Nuclease Protection Assay (qNPA) technology.Data from the assay component CLD_ABCG2_24hr was analyzed at the endpoint, CLD_ABCG2_24hr, in the positive analysis fitting direction relative to DMSO as the negative control and baseline of activity. Using a type of inducible reporter, gain-of-signal activity can be used to understand changes in the reporter gene as they relate to the gene ABCG2. Furthermore, this assay endpoint can be referred to as a primary readout. To generalize the intended target to other relatable targets, this assay endpoint is annotated to the transporter intended target family, where subfamily is ABC transporter.
Human hepatocyte cultures were treated daily for two consecutive days with fresh dosing solutions containing appropriate concentrations of the 320 ToxCast chemicals (chemical identities were blinded to CellzDirect and other ToxCast collaborators), vehicle control (0.2% DMSO), and positive control inducers as summarized in Table 1. Due to the large number of treatment groups and chemicals examined, the ToxCast chemicals were divided into two groups (spanning two independent cultures of hepatocytes from separate donor preparations (Hu778: ToxCast plates 1 and 2; Hu776: ToxCast plates 3 and 4). Each preparation of human hepatocyte cultures was treated with respective vehicle control, medium only control, set of six positive controls/reference chemicals for the five hepatic receptor pathways, and a subset of eight of the ToxCast chemicals (indoxacarb, pyrithiobac-sodium, norflurazon, cyhalofop-butyl, methomyl, thiram, acetochlor, and propiconazole). These replicate data, coupled with internal replicates designed within the blinded ToxCast chemical library, provided additional data to evaluate interindividual differences between hepatocyte preparations and their potential impact on chemical profiles.Cell morphology and integrity were evaluated using phase-contrast microscopy as an indicator of hepatocyte cell health (Tyson & Green, 1987). Cultures for each treatment group (i.e., media, vehicle [0.2% DMSO], positive control inducers [multiple concentrations], and the ToxCast chemicals [multiple concentrations]) were observed and cell morphology was assessed relative to vehicle control cultures at each harvest time point (0, 6, 24, or 48 h). […] Images were evaluated at the conclusion of the study to assess changes in cell integrity and account for the effects of chemical exposure on uncharacteristic changes in concentration-dependent gene expression profiles. The results from these determinations of apparent cytotoxicity were annotated (yes/no) alongside the corresponding qNPA data for reference.At the conclusion of each treatment period, hepatocyte cultures (96-well) were washed with 1 volume of HBSS, lysed by addition of 25 ul ArrayPlate lysis buffer (HTG, Tucson, AZ), and 70 ul/well of Denaturation Oil, denatured by incubation at 95C for 10 min, and frozen at approximately -70C until analysis by nuclease protection assay (qNPA) (Roberts et al., 2007). For qNPA analysis, cell lysates were thawed at 50C for approximately 30 min, qNPA probes were added, and samples were incubated at 95C for 10 min to begin the detection process by denaturing the target RNA, dissociating the duplexes and secondary structure hybridization. At the conclusion of the hybridization period, S1 nuclease reagent was added to each sample to digest all nonprotected nucleotides at 50C for 60-90 min. […]
On to `CCOC(=O)C(C)Oc1ccc(Oc2nc3ccc(Cl)cc3o2)cc1` (stereo not given), for which the compound was called inactive.
Under `O=C(Nc1ccc([N+](=O)[O-])cc1Cl)c1cc(Cl)ccc1O` stands “inactive”; under `CCSC(=O)N(CC(C)C)CC(C)C`, “inactive”.
In the case of `OB(O)O`, the compound was classed as inactive.
For the compound `Cc1nn(C)c(Oc2ccccc2)c1C=NOCc1ccc(C(=O)OC(C)(C)C)cc1`, the outcome was inactive.
As for `CCCOC(=O)NCCCN(C)C`, the entry is “inactive”.
Under `CCCOC(=O)c1ccc(C(=O)OCCC)nc1` stands “inactive”; under `CCCN(CCC)c1c([N+](=O)[O-])cc(C(F)(F)F)c(N)c1[N+](=O)[O-]`, “inactive”.
In the case of `CC(C)(C)[C@@H](O)[C@@H](Cc1ccc(Cl)cc1)n1cncn1`, the compound was called inactive.
As for `CCC(O)=C1C(=O)CC(C(=O)O)CC1=O` (stereo not given), the entry is “inactive”; as for `C#CCOC(=O)[C@@H](C)Oc1ccc(Oc2ncc(Cl)cc2F)cc1`, “inactive”.
Consider `CCCCCCC(C)OC(=O)COc1nc(F)c(Cl)c(N)c1Cl` (stereo not given), for which the compound was called inactive.
Regarding `CCCCOC(=O)C(C)Oc1ccc(Oc2ccc(C(F)(F)F)cn2)cc1` (stereo not given), the compound was classed as inactive.
As for `COCCO`, the outcome was inactive.
As for `S=C(S)NCCNC(=S)S.[Mn+2].[S-]C([S-])=NCCN=C([S-])[S-].[Zn+2]`, the outcome was inactive.
Under `COc1c(Cl)ccc(Cl)c1C(=O)O` stands “inactive”; under `CCOC(=O)[C@H](C)Oc1ccc(Oc2nc3ccc(Cl)cc3o2)cc1`, “inactive”; under `CCCN(CCC)C(=O)SCC`, “inactive”.
As for `CCC(C)OC(=O)N1CCCCC1CCO` (stereo not given), the entry is “inactive”; as for `S=C([S-])NCCNC(=S)[S-].[Mn+2]`, “inactive”.
Under `CCCCOC(=O)[C@@H](C)Oc1ccc(Oc2ccc(C(F)(F)F)cn2)cc1` stands “inactive”; under `COC(=O)c1ccc(I)cc1S(=O)(=O)NC(=O)Nc1nc(C)nc(OC)n1`, “inactive”.
For `CCOC(=O)NCCOc1ccc(Oc2ccccc2)cc1`, the call was inactive.
`COC(=O)CSc1cc(N=c2sc(=O)n3n2CCCC3)c(F)cc1Cl`: the compound was called inactive.
Under `CCOC(=O)COc1cc(-n2ncc(C(F)(F)F)c(C)c2=O)c(F)cc1Cl` stands “inactive”.
With `CC(C)(c1ccc(O)cc1)c1ccc(O)cc1`, the compound was classed as inactive.
As to `CSC(=O)c1cccc2nnsc12`, the call was inactive.
In the case of `O=C(O)C1(C(=O)Nc2ccc(Cl)cc2Cl)CC1`, the compound was called inactive.
For the compound `C=CCOC(Cn1ccnc1)c1ccc(Cl)cc1Cl` (stereo not given), the compound was classed as inactive.
As to `N#CSCSc1nc2ccccc2s1`, the compound was called inactive.
